Here are results for 24 compounds from publication PMC4336329 (PLoS ONE, 2015).

Among all 310,000 compounds or so, about 14,000 (4.5%) showed an effect of 50% or more. Effects have a minus sign here. The entries come from a sample that favours strong results as a whole.
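Also: peak tail current of the secondary pulse compared with the same well before compound.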

The target in the test is human ether-à-go-go-related gene (hERG) potassium channel (human, UniProt Q12809). The test can be described thus: primary screen, population patch clamp on CHO cells stably expressing hERG; higher = less effect of the substance.
Sequence of human ether-à-go-go-related gene (hERG) potassium channel (Q12809 whole entry, looked up): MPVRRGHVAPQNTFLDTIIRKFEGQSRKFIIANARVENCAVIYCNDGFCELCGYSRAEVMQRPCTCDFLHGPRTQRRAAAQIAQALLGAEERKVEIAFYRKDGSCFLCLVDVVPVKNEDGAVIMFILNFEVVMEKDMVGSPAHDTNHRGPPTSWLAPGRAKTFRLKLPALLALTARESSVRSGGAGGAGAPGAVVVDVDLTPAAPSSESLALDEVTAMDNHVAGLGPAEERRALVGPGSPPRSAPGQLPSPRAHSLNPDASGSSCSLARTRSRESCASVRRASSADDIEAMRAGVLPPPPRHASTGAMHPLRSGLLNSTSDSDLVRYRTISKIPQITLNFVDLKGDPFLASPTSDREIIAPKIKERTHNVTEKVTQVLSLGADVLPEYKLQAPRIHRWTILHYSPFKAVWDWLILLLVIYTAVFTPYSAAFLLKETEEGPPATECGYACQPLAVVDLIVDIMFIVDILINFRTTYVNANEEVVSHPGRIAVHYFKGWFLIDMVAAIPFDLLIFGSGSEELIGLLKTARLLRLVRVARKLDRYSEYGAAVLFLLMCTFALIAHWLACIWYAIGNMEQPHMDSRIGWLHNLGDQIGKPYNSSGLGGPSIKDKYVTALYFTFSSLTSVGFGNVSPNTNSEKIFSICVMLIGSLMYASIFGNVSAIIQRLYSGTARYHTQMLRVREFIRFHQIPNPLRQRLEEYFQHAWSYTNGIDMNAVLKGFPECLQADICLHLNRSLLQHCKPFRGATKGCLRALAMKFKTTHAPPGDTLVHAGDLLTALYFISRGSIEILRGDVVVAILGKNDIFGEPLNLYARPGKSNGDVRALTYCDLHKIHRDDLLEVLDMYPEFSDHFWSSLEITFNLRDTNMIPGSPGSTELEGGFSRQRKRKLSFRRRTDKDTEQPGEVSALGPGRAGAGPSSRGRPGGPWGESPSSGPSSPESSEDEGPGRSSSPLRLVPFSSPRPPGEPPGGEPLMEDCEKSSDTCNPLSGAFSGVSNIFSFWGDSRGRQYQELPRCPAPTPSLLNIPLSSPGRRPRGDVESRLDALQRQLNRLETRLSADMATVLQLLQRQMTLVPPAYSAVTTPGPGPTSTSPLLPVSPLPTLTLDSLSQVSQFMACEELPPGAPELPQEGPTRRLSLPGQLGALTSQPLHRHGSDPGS
As to `CCc1c(C)sc(NC(=O)/C=C/C(=O)O)c1C(N)=O`, the “hERG current change (%, negative = inhibition) at 10uM” value is 36.5%.
To `O=C(CN1CCN(Cc2ccccc2)CC1)Nc1cccc(Br)c1` belongs -51.7%; to `O=C(COc1ccc2ccccc2c1)N1CCN(Cc2ccncc2)CC1.O=C(O)C(=O)O`, -33.9%.
With `COc1ccc(NC(=O)CS(=O)CC(=O)NCC2OCCc3ccccc32)cc1` (stereo not drawn), the “hERG current change (%, negative = inhibition) at 10uM” value stood at 16.2%.
For the compound `COc1ccc(CN2CCN(C(=O)Cc3ccccc3)CC2)c(OC)c1`, the “hERG current change (%, negative = inhibition) at 10uM” value amounted to -31.5%.
Consider `CC(C)C[C@@H](CSc1ccccc1)N1CCN(C)CCC1=O`, for which the “hERG current change (%, negative = inhibition) at 10uM” value amounted to -16%.
Take `CN1CCN(c2ccc(S(=O)(=O)N3CCCCC3)cc2NC(=O)COc2ccc([N+](=O)[O-])cc2)CC1`: the “hERG current change (%, negative = inhibition) at 10uM” value is recorded as -34.3%.
On to `COCCCNC(=O)Cn1ncc2ccsc2c1=O`, for which the “hERG current change (%, negative = inhibition) at 10uM” value is reported as 13.6%.
As for `Fc1ccc(N2CCN(c3nc(-c4ccco4)cc(C(F)(F)F)n3)CC2)cc1`, the “hERG current change (%, negative = inhibition) at 10uM” value was 15.2%.
As for `Cc1ccc(Nc2ncnc(N)n2)cc1`, the “hERG current change (%, negative = inhibition) at 10uM” value is recorded as 9.24%.
For `CC(C)n1c(N2CCN(C(=O)NCc3ccccc3)CC2)nc2ccccc21`, the “hERG current change (%, negative = inhibition) at 10uM” value was -59.2%.
In the case of `Cc1ccccc1C(=O)NC1CCN(CC(=O)Nc2ccc3c(c2)OCO3)CC1`, the “hERG current change (%, negative = inhibition) at 10uM” value is on record as -47.3%.
To `Cc1ccc(CN2CCCC(C(=O)c3cccc(C(F)(F)F)c3)C2)o1` (stereo not drawn) belongs -19.3%.
`Cn1nc(C(C)(C)C)cc1NC(=O)Nc1ccc(F)cc1F`: the “hERG current change (%, negative = inhibition) at 10uM” value was 5.93%.
`Cc1cc(C)n(-c2nc(NCCCN(C)C)c3c4c(sc3n2)COC(C)(C)C4)n1`: the “hERG current change (%, negative = inhibition) at 10uM” value is -14.1%.
On to `O=S(=O)(c1cccs1)N1CCC(CO)(Cc2ccc(Cl)cc2)CC1`, for which the “hERG current change (%, negative = inhibition) at 10uM” value is given as -7.74%.
As for `CCc1cc2c(=O)n(CCCOC)c(SCC(=O)Nc3oc(C)c4c(C)n[nH]c(=O)c34)nc2s1`, the “hERG current change (%, negative = inhibition) at 10uM” value is recorded as -1.43%.
`O=C1CCN(CCc2ccccc2)CCN1[C@H](CSc1ccc(Br)cc1)Cc1ccccc1`: the “hERG current change (%, negative = inhibition) at 10uM” value is listed as -74.6%.
Turning to `CCNC(=S)N1CCN(CC(=O)Nc2ccc(Br)cc2)CC1`, the “hERG current change (%, negative = inhibition) at 10uM” value is reported as -61.4%.
For `COc1cccc(/C=C/C(=O)Nc2ccccc2N2CCOCC2)c1`, the “hERG current change (%, negative = inhibition) at 10uM” value was -15.4%.
In the case of `Cc1ccc2nc(CCc3nc4ccc(C)cc4o3)oc2c1` it was 4.09%; in that of `Cc1cnc(NC2=NCCC2)s1`, 5.05%; in that of `CCN(CC)C(=O)CSc1ccccc1N`, 13%.
To `N=c1c(C(=O)NC2CCCCC2)cc2c(=O)n3ccccc3nc2n1Cc1ccc(F)cc1` belongs -77%.
